{
  "source": "PubChem BioAssay (NCI)",
  "note": "Compounds without any hit were thinned out: in the full panel of roughly 83,000, 20% have a hit.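 Note: values are percent growth. 100 is the growth of untreated cells, values between 100 and 0 indicate rising inhibition; between -100 and 0 indicates cell death.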 Values without a mark were called inactive. Active and inactive are the calls of the source. How the source made its calls: active means growth percent below 10; inactive means the rest.",
  "data": [
    {"test_system": "HL-60(TB) leukemia", "experiment": "NCI-60 one-dose screen, 48 h (100 = growth as untreated, 0 = no growth, -100 = all killed)", "details": "10 µM unless noted", "values": [
      {"molecule": "CC1(C)CC[C@]2(C(=O)NCCCCCCN(CCCN)CCCN)CC[C@]3(C)C(=CC[C@@H]4[C@@]5(C)CC[C@H](O)C(C)(C)[C@@H]5CC[C@]43C)[C@@H]2C1", "growth": "99.1%"},
      {"molecule": "COc1cc(OC)c(C2C(Cl)C(=O)N2Nc2ncnc3ccccc23)cc1OC", "note": "(centres undefined)", "growth": "108%"},
      {"molecule": "COc1cc(-c2nn(C(C)(C)C)cc2-c2ccnc(NCCCNS(=O)(=O)c3ccc(C)cc3)n2)ccc1Cl", "growth": "108%"},
      {"molecule": "CCc1cc(O)ccc1Nc1cc(-c2ccc(-n3cccn3)cc2)[nH]n1", "growth": "58.6%"},
      {"molecule": "O=C(Nc1ccc2c(ccn2Cc2ccccn2)c1)c1cnccn1", "growth": "131%"},
      {"molecule": "C=CCN(C)S(=O)(=O)/N=C1\\NC(=O)NC1=C(Cl)Cl", "growth": "-51.7% (active)"},
      {"molecule": "CCCCCCN1C=C/C(=C\\C(=O)n2ccc3ccccc32)c2ccccc21", "growth": "24.7%"},
      {"molecule": "O=C1c2c(c3c4cccnc4[nH]c3c3ccc4ccccc4c23)C(=O)N1CCN1CCNCC1", "growth": "64.2%"},
      {"molecule": "O=C1Nc2ccccc2/C1=C/c1ccc(OCC(=O)c2ccccc2)cc1", "growth": "105%"},
      {"molecule": "COc1ccc(Oc2ccc(C3CC(c4cc(OC)c(OC)c(OC)c4)=NN3C(C)=O)cc2)cc1", "note": "(centres undefined)", "growth": "-14.9% (active)"},
      {"molecule": "O=C(O)c1cn(C2CC2)c2cc(N3CCN(C(=O)CN4C(=O)CSC4=O)CC3)c(F)cc2c1=O", "growth": "135%"},
      {"molecule": "Cc1nc2cnc(N)c(C#Cc3cncc(C(=O)Nc4ccc(Cl)c(C(F)(F)F)c4)c3)c2nc1C", "growth": "15.8%"},
      {"molecule": "COc1ccc(-c2nn(-c3ccccc3)cc2/C=C/C(=O)c2ccc(NC(=O)CCCCCCC(=O)NO)cc2)cc1", "growth": "116%"},
      {"molecule": "CNC1CCc2c(sc(NC(=O)c3ccc(C(C)(C)C)cc3)c2C(N)=O)C1", "note": "(centres undefined)", "growth": "-69.3% (active)"},
      {"molecule": "CN1CCN(CCNc2nc(-c3cccc(NS(=O)(=O)c4cccc5c(N(C)C)cccc45)c3)cs2)CC1", "growth": "45%"},
      {"molecule": "Clc1ccc2[nH]cc(-c3cncn3CCc3ccc4c(c3)OCO4)c2c1", "growth": "52.1%"},
      {"molecule": "C[C@@H]1OCC2(CCN(c3cnc(C(=O)Nc4cc(F)cc5cccnc45)cn3)CC2)[C@@H]1N", "growth": "20.4%"},
      {"molecule": "Oc1ccc(-c2nnc(SCc3ccc(O)c4ncccc34)n2-c2ccccc2)cc1", "growth": "1.26% (active)"},
      {"molecule": "CC(=O)c1sc(Nc2cccc(Nc3nc(C)c(C)s3)c2)nc1C", "growth": "34.2%"},
      {"molecule": "COc1ccc(/C=N/NC(=O)c2[nH]c3ccc(Br)cc3c2-c2ccccc2)o1", "growth": "-20.2% (active)"},
      {"molecule": "CCOc1ccc2nc(NC(=O)Nc3ccccc3C)sc2c1", "growth": "15.3%"},
      {"molecule": "C#CCOc1ccc(C(Nc2ccc(Cl)cc2)c2nnnn2C2CCCCC2)cc1", "note": "(centres undefined)", "growth": "83.8%"},
      {"molecule": "Cc1ccccc1NC(=O)/C=C/c1ccc(OCCOc2ccc3c(C)cc(=O)oc3c2)cc1", "growth": "97.2%"},
      {"molecule": "Cc1[nH]c(C(=O)Nc2ccc(S(=O)(=O)N3CCCCC3)cc2OCCOCCOCCOCCOCCOCCOCCOCCOCCOc2cc(S(=O)(=O)N3CCCCC3)ccc2NC(=O)c2[nH]c(C)c3c2CCCCC3=O)c2c1C(=O)CCCC2", "growth": "10.7%"},
      {"molecule": "C/C(=N\\NC(=O)/C=C/CC(=O)O)c1nnn(-c2ccc([N+](=O)[O-])cc2)c1C", "growth": "98%"},
      {"molecule": "Cc1ccc(-c2nnc(SCc3ccc(O)c4ncccc34)n2-c2ccccc2)cc1", "growth": "0.292% (active)"},
      {"molecule": "COc1cc(OC)c(/C=C/S(=O)(=O)Cc2ccc(OC)c(NCC(=O)NO)c2)c(OC)c1", "growth": "-13.5% (active)"},
      {"molecule": "N#Cc1c(-c2ccc(Cl)cc2)nc2c(-c3ccccc3)c(Nc3ccccc3)nn2c1N", "growth": "91.3%"},
      {"molecule": "O=C(NNc1nc2cc(F)ccc2n2cccc12)c1ccncn1", "growth": "-4.33% (active)"},
      {"molecule": "COc1cc2oc(-c3cccc(NC(=O)c4cccc([N+](=O)[O-])c4)c3)cc(=O)c2c(OC)c1OC", "growth": "68.9%"},
      {"molecule": "CC(=O)Nc1ccc(NC(=O)Nc2cccc(-c3nc(-c4ccc(NC(=O)c5cccs5)cc4Cl)no3)c2)cc1C(F)(F)F", "growth": "5.88% (active)"},
      {"molecule": "O=C(c1ccc(O)c(C(=O)N2Cc3ccc(OCCC[P+](c4ccccc4)(c4ccccc4)c4ccccc4)cc3C2)c1)N1Cc2cccc(F)c2C1", "growth": "57.8%"},
      {"molecule": "NC(N)=Nc1ccc(Oc2cccc(Nc3ccc(Br)c(C(F)(F)F)c3)c2)cc1", "growth": "-50.3% (active)"},
      {"molecule": "CS(=O)(=O)c1nccc(-c2c(-c3ccc(F)c(OCCc4ccc(F)cc4)c3)nc3sccn23)n1", "growth": "-12.1% (active)"},
      {"molecule": "CCNC(=O)N1CCc2cc(OC)c(OCCc3ccc(OC)c(N)c3)cc2C1c1cc(C)c(C)cc1C", "note": "(centres undefined)", "growth": "22.1%"},
      {"molecule": "Cn1ccnc1C(=O)/C=C/C=C/c1ccc(C(=O)Nc2ccc(F)cc2)cc1", "growth": "13.3%"},
      {"molecule": "CCc1cccc2c3c(sc12)C(c1ccc(OC)cc1)C(C#N)=C(/N=C/c1ccc(Cl)cc1)O3", "note": "(centres undefined)", "growth": "2.87% (active)"},
      {"molecule": "COc1ccc(/C=N\\NC(=O)c2ccc3nc(-c4ccc(Br)cc4)[nH]c3c2)cc1", "growth": "84.4%"},
      {"molecule": "Oc1[nH]c2ccc(Cl)cc2c1N=Nc1nc(N=Nc2c(O)[nH]c3ccc(Cl)cc23)nc(N2CCOCC2)n1", "growth": "72.2%"}
    ]}
  ]
}
